Our source for the z-score and viability values is PubChem BioAssay.

Several values for one entry are separate records, joined by “and”; a condition that tells them apart may be missing. Equal values may be shown once. Activity calls are given as the source filed them.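 Rule for the calls, unless noted: active = normalized viability below 100% at a tested concentration; inactive = the rest.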

The viability is a read-out of living cells in per cent, often relative to untreated cells.

The first assay can be described thus: survival rescue of mitochondrial mutant cells in low glucose, primary screen, MELAS cybrids, Rieske KO mouse fibroblasts, CellTiter-Glo (AID 1508586;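 active = mean z-score across replicates of 1.96 or higher in either the MELAS or the Rieske mutant cell line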;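 note: z relative to plate mean and SD of compound and empty wells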). The note with it: MELAS cybrid survival, CellTiter-Glo 48 h, stronger effect = higher value. For orientation: ATP-based viability assays read luminescence as a measure of living cells.
For `O=C(Nc1nc2cccc(-c3ccc(CN4CCS(=O)(=O)CC4)cc3)n2n1)C1CC1`, the z-score is -0.57 (inactive).

In the case of `CNC(=O)c1cc(Oc2ccc(NC(=O)Nc3ccc(Cl)c(C(F)(F)F)c3)c(F)c2)ccn1`, the z-score was -0.38 (inactive).

`Nc1cccc(-c2cc3c(Oc4cccc(O)c4)ncnc3[nH]2)c1`: the z-score was 0.0499 (inactive).

With `CC(C)(O)CC(=O)NCCn1ccc2ncnc(Nc3ccc(Oc4cccc(C(F)(F)F)c4)c(Cl)c3)c21`, the z-score was -0.328 (inactive).

As to `CNC(=O)c1cc(COc2nnc(Nc3ccc(Cl)cc3)c3ccoc23)ccn1`, the z-score was -0.151 (inactive).

`COc1cc2ncnc(Nc3cccc(Cl)c3)c2cc1OC`: the z-score is -0.433 (inactive).

With `CS(=O)(=O)N1CCc2c(-c3cnc(N)nc3)nc(N3CCOCC3)nc21`, the z-score was 3.23 (active).

Take `Nc1ccn([C@@H]2O[C@H](CO)[C@@H](O)C2(F)F)c(=O)n1`: the z-score is 0.323 and -0.775.

With `CC(=O)Oc1cc2c(s1)CCN(C(C(=O)C1CC1)c1ccccc1F)C2` (stereo not drawn), the z-score was -1.04 (inactive) and -0.446 (inactive).

The assay is the same for the next values; noted with them: Rieske KO mouse fibroblast survival, CellTiter-Glo 72 h.
The compound `O=C(Nc1nc2cccc(-c3ccc(CN4CCS(=O)(=O)CC4)cc3)n2n1)C1CC1` displayed a z-score of -1.33.

For `CNC(=O)c1cc(Oc2ccc(NC(=O)Nc3ccc(Cl)c(C(F)(F)F)c3)c(F)c2)ccn1`, the z-score came out at 1.02.

`Nc1cccc(-c2cc3c(Oc4cccc(O)c4)ncnc3[nH]2)c1` had a z-score of -2.88.

As for `CC(C)(O)CC(=O)NCCn1ccc2ncnc(Nc3ccc(Oc4cccc(C(F)(F)F)c4)c(Cl)c3)c21`, the z-score amounted to 0.83.

In the case of `CNC(=O)c1cc(COc2nnc(Nc3ccc(Cl)cc3)c3ccoc23)ccn1`, the z-score was found to be 0.512.

In turn, `COc1cc2ncnc(Nc3cccc(Cl)c3)c2cc1OC` showed a z-score of 0.126.

`CS(=O)(=O)N1CCc2c(-c3cnc(N)nc3)nc(N3CCOCC3)nc21`: the z-score was -1.3.

Turning to `Nc1ccn([C@@H]2O[C@H](CO)[C@@H](O)C2(F)F)c(=O)n1`, the z-score is 10.5 and 7.93.

Turning to `CC(=O)Oc1cc2c(s1)CCN(C(C(=O)C1CC1)c1ccccc1F)C2` (stereo not drawn), the z-score is -0.245 and 0.545.

A short description of the next assay: ovarian cancer cell viability with rucaparib, profiling panel, oncology-focused library, rucaparib conditional (AID 1508598). The following applies: patient-derived ovarian cancer cells, CellTiter-Glo viability, 144 h; at 0.000305 µM; OCI-C5x cells; with rucaparib 10 µM; stronger effect = lower value; 100% = cells with rucaparib alone.
Turning to `CNC(=O)c1cc(Oc2ccc(NC(=O)Nc3ccc(Cl)c(C(F)(F)F)c3)c(F)c2)ccn1`, the viability was 108% (inactive).

As for `O=C(CCCCCCC(=O)Nc1ccc([C@H]2O[C@@H](CSc3nc(-c4ccccc4)c(-c4ccccc4)o3)C[C@@H](c3ccc(CO)cc3)O2)cc1)NO`, the viability is 114% (inactive).

Consider `CNC(=O)c1cc(COc2nnc(Nc3ccc(Cl)cc3)c3ccoc23)ccn1`, for which the viability is 113% (inactive).

Regarding `CS(=O)(=O)N1CCc2c(-c3cnc(N)nc3)nc(N3CCOCC3)nc21`, the viability is 100% (inactive).

Regarding `Nc1ccn([C@@H]2O[C@H](CO)[C@@H](O)C2(F)F)c(=O)n1`, the viability was 107% (inactive).

Still in this assay, the particulars now being: patient-derived ovarian cancer cells, CellTiter-Glo viability, 144 h; at 0.000305 µM; OCI-C5x cells; without rucaparib; stronger effect = lower value.
Turning to `CNC(=O)c1cc(Oc2ccc(NC(=O)Nc3ccc(Cl)c(C(F)(F)F)c3)c(F)c2)ccn1`, the viability is 90.4% (active).

`O=C(CCCCCCC(=O)Nc1ccc([C@H]2O[C@@H](CSc3nc(-c4ccccc4)c(-c4ccccc4)o3)C[C@@H](c3ccc(CO)cc3)O2)cc1)NO`: the viability was 141% (inactive).

On to `CNC(=O)c1cc(COc2nnc(Nc3ccc(Cl)cc3)c3ccoc23)ccn1`, for which the viability was 111% (inactive).

As for `CS(=O)(=O)N1CCc2c(-c3cnc(N)nc3)nc(N3CCOCC3)nc21`, the viability is 117% (inactive).

Take `Nc1ccn([C@@H]2O[C@H](CO)[C@@H](O)C2(F)F)c(=O)n1`: the viability is 87.2% (active).

The assay is the same for the next values; noted with them: patient-derived ovarian cancer cells, CellTiter-Glo viability, 144 h; at 0.000305 µM; OCI-P5x cells; with rucaparib 20 µM; stronger effect = lower value; 100% = cells with rucaparib alone.
Turning to `CNC(=O)c1cc(Oc2ccc(NC(=O)Nc3ccc(Cl)c(C(F)(F)F)c3)c(F)c2)ccn1`, the viability was 101% (inactive).

`O=C(CCCCCCC(=O)Nc1ccc([C@H]2O[C@@H](CSc3nc(-c4ccccc4)c(-c4ccccc4)o3)C[C@@H](c3ccc(CO)cc3)O2)cc1)NO`: the viability is 97.6% (active).

On to `CNC(=O)c1cc(COc2nnc(Nc3ccc(Cl)cc3)c3ccoc23)ccn1`, for which the viability was 105% (inactive).

Turning to `CS(=O)(=O)N1CCc2c(-c3cnc(N)nc3)nc(N3CCOCC3)nc21`, the viability was 117% (inactive).

Consider `Nc1ccn([C@@H]2O[C@H](CO)[C@@H](O)C2(F)F)c(=O)n1`, for which the viability was 74.1% (active).

The same assay, now with this note: patient-derived ovarian cancer cells, CellTiter-Glo viability, 144 h; at 0.000305 µM; OCI-P5x cells; without rucaparib; stronger effect = lower value.
Consider `CNC(=O)c1cc(Oc2ccc(NC(=O)Nc3ccc(Cl)c(C(F)(F)F)c3)c(F)c2)ccn1`, for which the viability is 104% (inactive).

As to `O=C(CCCCCCC(=O)Nc1ccc([C@H]2O[C@@H](CSc3nc(-c4ccccc4)c(-c4ccccc4)o3)C[C@@H](c3ccc(CO)cc3)O2)cc1)NO`, the viability was 111% (inactive).

In the case of `CNC(=O)c1cc(COc2nnc(Nc3ccc(Cl)cc3)c3ccoc23)ccn1`, the viability was 114% (inactive).

Take `CS(=O)(=O)N1CCc2c(-c3cnc(N)nc3)nc(N3CCOCC3)nc21`: the viability is 109% (inactive).

Turning to `Nc1ccn([C@@H]2O[C@H](CO)[C@@H](O)C2(F)F)c(=O)n1`, the viability was 32.9% (active).

The assay is the same for the next values; noted with them: patient-derived ovarian cancer cells, CellTiter-Glo viability, 144 h; at 0.00122 µM; OCI-C5x cells; with rucaparib 10 µM; stronger effect = lower value; 100% = cells with rucaparib alone.
On to `CNC(=O)c1cc(Oc2ccc(NC(=O)Nc3ccc(Cl)c(C(F)(F)F)c3)c(F)c2)ccn1`, for which the viability is 108% (inactive).

As to `O=C(CCCCCCC(=O)Nc1ccc([C@H]2O[C@@H](CSc3nc(-c4ccccc4)c(-c4ccccc4)o3)C[C@@H](c3ccc(CO)cc3)O2)cc1)NO`, the viability is 112% (inactive).

For the compound `CNC(=O)c1cc(COc2nnc(Nc3ccc(Cl)cc3)c3ccoc23)ccn1`, the viability is 109% (inactive).

In the case of `CS(=O)(=O)N1CCc2c(-c3cnc(N)nc3)nc(N3CCOCC3)nc21`, the viability was 103% (inactive).

As to `Nc1ccn([C@@H]2O[C@H](CO)[C@@H](O)C2(F)F)c(=O)n1`, the viability is 90.4% (active).
